Laboratory results as given in PubChem BioAssay (NCATS).
Inconclusive results are not listed. A call without a number means that no potency is given here. Active and inactive are the calls of the source. Calls come from the whole dose curve; as a rule, active = well fitted inhibition curve with a large enough effect; inconclusive = small, poorly fitted or top-dose-only effect; inactive = flat fitted curve, though single readings scatter.

Assays:
Experiment in all cases: qHTS profiling for inhibitors of Plasmodium falciparum proliferation (AID 504749); note: nearly all actives have a fitted effect of over 60% in size
AA1029 = conditions: P. falciparum in erythrocytes, SYBR Green DNA, 72 h; series mostly up to 12.8 µM
Summary of the method: (§1)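 SYBR Green fluorescence of parasite DNA, read after lysis and overnight dark incubation, measured growth over 72 h in erythrocyte culture at 0.3% parasitemia and 2.5% hematocrit. Data normalised to DMSO and 0.29 uM artemisinin, with plate-drift correction.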

ATS95 = conditions: P. falciparum in erythrocytes, SYBR Green DNA, 72 h; series mostly up to 12.8 µM
Summary of the method: as §1

CP211 = conditions: P. falciparum in erythrocytes, SYBR Green DNA, 72 h; series mostly up to 12.8 µM
Summary of the method: as §1

CP217 = conditions: P. falciparum in erythrocytes, SYBR Green DNA, 72 h; series mostly up to 12.8 µM
Summary of the method: as §1

CP237 = conditions: P. falciparum in erythrocytes, SYBR Green DNA, 72 h; series mostly up to 12.8 µM
Summary of the method: as §1

CP238 = conditions: P. falciparum in erythrocytes, SYBR Green DNA, 72 h; series mostly up to 12.8 µM
Summary of the method: as §1

CP252 = conditions: P. falciparum in erythrocytes, SYBR Green DNA, 72 h; series mostly up to 12.8 µM
Summary of the method: as §1

CP260 = conditions: P. falciparum in erythrocytes, SYBR Green DNA, 72 h; series mostly up to 12.8 µM
Summary of the method: as §1

CP265 = conditions: P. falciparum in erythrocytes, SYBR Green DNA, 72 h; series mostly up to 12.8 µM
Summary of the method: as §1

CP266 = conditions: P. falciparum in erythrocytes, SYBR Green DNA, 72 h; series mostly up to 28.7 µM
Summary of the method: as §1

CP268 = conditions: P. falciparum in erythrocytes, SYBR Green DNA, 72 h; series mostly up to 12.8 µM
Summary of the method: as §1

CP269 = conditions: P. falciparum in erythrocytes, SYBR Green DNA, 72 h; series mostly up to 12.8 µM
Summary of the method: as §1

CP315 = conditions: P. falciparum in erythrocytes, SYBR Green DNA, 72 h; series mostly up to 12.8 µM
Summary of the method: as §1

CP325 = conditions: P. falciparum in erythrocytes, SYBR Green DNA, 72 h; series mostly up to 12.8 µM
Summary of the method: as §1

CP335 = conditions: P. falciparum in erythrocytes, SYBR Green DNA, 72 h; series mostly up to 12.8 µM
Summary of the method: as §1

DIV17 = conditions: P. falciparum in erythrocytes, SYBR Green DNA, 72 h; series mostly up to 12.8 µM
Summary of the method: as §1

N140 = conditions: P. falciparum in erythrocytes, SYBR Green DNA, 72 h; series mostly up to 12.8 µM
Summary of the method: as §1

PC26 = conditions: P. falciparum in erythrocytes, SYBR Green DNA, 72 h; series mostly up to 12.8 µM
Summary of the method: as §1

SC27B = conditions: P. falciparum in erythrocytes, SYBR Green DNA, 72 h; series mostly up to 12.8 µM
Summary of the method: as §1

TAB165 = conditions: P. falciparum in erythrocytes, SYBR Green DNA, 72 h; series mostly up to 12.8 µM
Summary of the method: as §1
Potency is the fitted concentration of half-maximal effect.

Structure (SMILES) | Potency (AA1029) | Potency (ATS95) | Potency (CP211) | Potency (CP217) | Potency (CP237) | Potency (CP238) | Potency (CP252) | Potency (CP260) | Potency (CP265) | Potency (CP266) | Potency (CP268) | Potency (CP269) | Potency (CP315) | Potency (CP325) | Potency (CP335) | Potency (DIV17) | Potency (N140) | Potency (PC26) | Potency (SC27B) | Potency (TAB165)
Cc1cc(/C=C\c2ccc3cc(N(C)C)ccc3[n+]2C)c(C)n1-c1ccccc1 | 1580 nM (active) | 1580 nM (active) | 1810 nM (active) | 3160 nM (active) | 562 nM (active) | 1580 nM (active) | 3550 nM (active) | 355 nM (active) | 2510 nM (active) | 2870 nM (active) | 4050 nM (active) | 2560 nM (active) | 2030 nM (active) | 2560 nM (active) | 572 nM (active) | 3610 nM (active) | 3980 nM (active) | 3610 nM (active) | 2510 nM (active) | 794 nM (active)
CN(C)CC/C=C1\c2ccccc2CSc2ccccc21 |  |  |  |  |  |  |  |  |  | inactive |  |  |  |  |  |  |  |  |  | 
CC(C)N1CCN(c2ccc(OC[C@@H]3CO[C@@](Cn4cncn4)(c4ccc(Cl)cc4Cl)O3)cc2)CC1 | inactive | inactive | inactive | inactive | inactive | inactive | inactive | inactive | inactive |  | inactive | inactive | inactive | inactive | inactive | inactive | inactive | inactive | inactive | inactive
